The supplement of paper PMC8728848
Only a selection was taken, and the strongest signals are over-represented in it overall.

Legend:
Test in all cases: glycan array binding signal (z-score within array); higher = stronger binding
Settings in all cases: glycan notation: IUPAC condensed, linker removed
[1] = target: Gal(b1-4)GlcNAc(b1-6)[Gal(b1-4)GlcNAc(b1-3)]GalNAc
How it was run: (§1)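 Glycan array data came from 3228 arrays in the Consortium for Functional Glycomics database, and only arrays with an available protein sequence were kept. Glycan names were put into IUPAC-condensed notation, and columns mapping to the same glycan were averaged. The binding signal is a within-array Z-score, averaged across arrays of one protein sequence run at different concentrations or buffers and across linkers. A negative Z-score can be read as non-binding.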

Gal3S(b1-3)GalNAc = target: Gal3S(b1-3)GalNAc
How it was run: as §1

Gal3S4S(b1-4)GlcNAc = target: Gal3S4S(b1-4)GlcNAc
How it was run: as §1

Gal3S6S(b1-4)GlcNAc = target: Gal3S6S(b1-4)GlcNAc
How it was run: as §1

[2] = target: GalNAc(b1-4)GlcNAc(b1-2)Man
How it was run: as §1

[3] = target: GlcNAc(a1-4)Gal(b1-4)GlcNAc(b1-3)Gal(b1-4)GlcNAc
How it was run: as §1

[4] = target: GlcNAc(b1-2)Man(a1-3)[GlcNAc(b1-2)Man(a1-6)]Man(b1-4)GlcNAc(b1-4)GlcNAc
How it was run: as §1

[5] = target: GlcNAc(b1-2)Man(a1-3)[GlcNAc(b1-2)Man(a1-6)]Man(b1-4)GlcNAc(b1-4)[Fuc(a1-6)]GlcNAc
How it was run: as §1

[6] = target: GlcNAc(b1-3)Gal(b1-4)GlcNAc(b1-3)Gal(b1-4)GlcNAc(b1-3)Gal(b1-4)GlcNAc(b1-3)Gal(b1-4)GlcNAc(b1-2)Man(a1-3)[GlcNAc(b1-3)Gal(b1-4)GlcNAc(b1-3)Gal(b1-4)GlcNAc(b1-3)Gal(b1-4)GlcNAc(b1-3)Gal(b1-4)GlcNAc(b1-2)Man(a1-6)]Man(b1-4)GlcNAc(b1-4)GlcNAc
How it was run: as §1

[7] = target: GlcNAc(b1-3)Gal(b1-4)GlcNAc(b1-3)Gal(b1-4)GlcNAc(b1-3)Gal(b1-4)GlcNAc(b1-3)Gal(b1-4)GlcNAc(b1-2)Man(a1-3)[GlcNAc(b1-3)Gal(b1-4)GlcNAc(b1-3)Gal(b1-4)GlcNAc(b1-3)Gal(b1-4)GlcNAc(b1-3)Gal(b1-4)GlcNAc(b1-2)Man(a1-6)]Man(b1-4)GlcNAc(b1-4)[Fuc(a1-6)]GlcNAc
How it was run: as §1

[8] = target: GlcNAc(b1-3)Gal(b1-4)GlcNAc(b1-3)GalNAc
How it was run: as §1

[9] = target: GlcNAc(b1-3)[GlcNAc(b1-6)]GalNAc
How it was run: as §1

GlcNAc(b1-6)GalNAc = target: GlcNAc(b1-6)GalNAc
How it was run: as §1

Kdn(a2-3)Gal(b1-4)Glc = target: Kdn(a2-3)Gal(b1-4)Glc
How it was run: as §1

[10] = target: Man(a1-2)Man(a1-3)[Man(a1-6)]Man(a1-6)[Man(a1-2)Man(a1-3)]Man(b1-4)GlcNAc(b1-4)GlcNAc
How it was run: as §1

[11] = target: Man(a1-3)[Man(a1-6)]Man(b1-4)GlcNAc(b1-4)GlcNAc
How it was run: as §1

[12] = target: Neu5Ac(a2-3)Gal(b1-4)[Fuc(a1-3)]GlcNAc(b1-3)Gal(b1-4)GlcNAc
How it was run: as §1

[13] = target: Neu5Ac(a2-3)Gal6S(b1-4)[Fuc(a1-3)]GlcNAc
How it was run: as §1

[14] = target: Neu5Ac(a2-6)Gal(b1-3)GlcNAc(b1-3)[Gal(b1-4)GlcNAc(b1-6)]Gal(b1-4)Glc
How it was run: as §1

[15] = target: Neu5Ac(a2-8)Neu5Ac(a2-3)Gal(b1-3)GalNAc(b1-4)[Neu5Ac(a2-8)Neu5Ac(a2-3)]Gal(b1-4)Glc
How it was run: as §1

[16] = target: Neu5Ac(a2-8)Neu5Ac(a2-3)Gal(b1-4)GlcNAc
How it was run: as §1

[17] = target: Neu5Gc(a2-3)Gal(b1-4)GlcNAc(b1-3)Gal(b1-4)GlcNAc(b1-2)Man(a1-3)[Neu5Gc(a2-3)Gal(b1-4)GlcNAc(b1-3)Gal(b1-4)GlcNAc(b1-2)Man(a1-6)]Man(b1-4)GlcNAc(b1-4)GlcNAc
How it was run: as §1

[18] = target: Neu5Gc(a2-6)Gal(b1-4)GlcNAc
How it was run: as §1

[19] = target: Neu5Gc(a2-8)Neu5Gc(a2-3)Gal(b1-4)GlcNAc
How it was run: as §1

B1: Gal 3C (Homo sapiens), P17931 (protein)
chain: YGAPAGPLIVPYNLPLPGGVVPRMLITILGTVKPNANRIALDFQRGNDVAFHFNPRFNENNRRVIVCNTKLDNNWGREERQSVFPFESGKPFKIQVLVEPDHFKVAVNDAHLLQYNHRVKKLNEISKLGISGDIDLTSASYTMI
glycan array binding signal (z-score) [1]: -0.244 | glycan array binding signal (z-score) (Gal3S(b1-3)GalNAc): -0.289 | glycan array binding signal (z-score) (Gal3S4S(b1-4)GlcNAc): -0.291 | glycan array binding signal (z-score) (Gal3S6S(b1-4)GlcNAc): -0.289 | glycan array binding signal (z-score) [2]: -0.274 | glycan array binding signal (z-score) [3]: -0.2 | glycan array binding signal (z-score) [4]: -0.279 | glycan array binding signal (z-score) [5]: -0.196 | glycan array binding signal (z-score) [6]: 4.63 | glycan array binding signal (z-score) [7]: 4.02 | glycan array binding signal (z-score) [8]: -0.286 | glycan array binding signal (z-score) [9]: -0.331 | glycan array binding signal (z-score) (GlcNAc(b1-6)GalNAc): -0.322 | glycan array binding signal (z-score) (Kdn(a2-3)Gal(b1-4)Glc): -0.237 | glycan array binding signal (z-score) [10]: -0.298 | glycan array binding signal (z-score) [11]: -0.065 | glycan array binding signal (z-score) [12]: -0.191 | glycan array binding signal (z-score) [13]: -0.327 | glycan array binding signal (z-score) [14]: -0.3 | glycan array binding signal (z-score) [15]: -0.226 | glycan array binding signal (z-score) [16]: -0.266 | glycan array binding signal (z-score) [17]: -0.152 | glycan array binding signal (z-score) [18]: -0.31 | glycan array binding signal (z-score) [19]: -0.336
